KKLEB tox – CF airway cell cytotoxicity counter-screen; activity change (cytotoxicity), % at 5 µM; 360,000 compounds, 0.36% hits; KKLEB CF airway cells viability, ATPlite luminescence, overnight; hits give low values; cells stimulated with P. aeruginosa culture filtrate;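 active = corrected activity change at or below -50% at 5 µM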
Peg3 promoter – reduces Peg3 promoter-driven luciferase expression in HeLa | inhibition, % at 20 µM | 360,000 compounds, 1.7% hits | HeLa PEG-Prom luciferase reporter, luminescence, overnight;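 active = inhibition of at least 50% at 20 µM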
CF NFkB inh – blocks PAF-induced NF-kB reporter in cystic fibrosis cells; KKLEB NF-kB-GFP reporter, GFP fluorescence overnight; inhibition, % at 5 µM; 360,000 compounds, 0.86% hits;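 active = at least 50% inhibition at 5 µM, scaled per plate between neutral and stimulator controls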;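 note: PAF is a Pseudomonas aeruginosa culture filtrate used as stimulus; plate controls were PAF-stimulated DMSO wells for no effect and unstimulated DMSO wells for full effect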
HSP90 refold inh – inhibitors of HSP90 luciferase refolding in rabbit reticulocyte lysate; inhibition, % at 5.6 µM; AID 1789; luciferase refolding luminescence, 3 h; 290,000 compounds, 0.91% hits;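 active = inhibition above the screen-wide mean plus 3 SD, computed separately per campaign, cut at about 16% in these data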;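 note: 0% = DMSO wells and 100% = 60 µM geldanamycin wells; inhibitors lower the luminescence because luciferase stays unfolded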
Mdm2 MdmX PPI – inhibitors of human Mdm2/MdmX interaction | O15151+Q00987 | SaOS-2 split-luciferase Mdm2/MdmX complementation, luminescence | inhibition, % at 8 µM | 330,000 compounds, 3% hits;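 active = inhibition of at least 50% at 8 µM in the primary screen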
Target sequence (O15151 whole entry, looked up): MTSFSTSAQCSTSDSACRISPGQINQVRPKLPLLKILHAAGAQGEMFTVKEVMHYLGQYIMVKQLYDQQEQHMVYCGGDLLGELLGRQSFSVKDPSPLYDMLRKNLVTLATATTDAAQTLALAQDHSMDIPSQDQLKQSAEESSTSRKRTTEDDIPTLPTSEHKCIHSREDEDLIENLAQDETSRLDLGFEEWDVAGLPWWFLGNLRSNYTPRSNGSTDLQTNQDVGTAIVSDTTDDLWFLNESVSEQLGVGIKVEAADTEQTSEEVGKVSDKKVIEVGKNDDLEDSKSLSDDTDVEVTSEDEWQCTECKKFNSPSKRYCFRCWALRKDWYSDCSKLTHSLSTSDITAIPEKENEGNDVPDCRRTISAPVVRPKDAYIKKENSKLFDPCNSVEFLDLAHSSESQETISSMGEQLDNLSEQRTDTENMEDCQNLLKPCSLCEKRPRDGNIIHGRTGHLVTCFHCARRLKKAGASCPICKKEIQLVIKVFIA
Target sequence (Q00987 whole entry, looked up): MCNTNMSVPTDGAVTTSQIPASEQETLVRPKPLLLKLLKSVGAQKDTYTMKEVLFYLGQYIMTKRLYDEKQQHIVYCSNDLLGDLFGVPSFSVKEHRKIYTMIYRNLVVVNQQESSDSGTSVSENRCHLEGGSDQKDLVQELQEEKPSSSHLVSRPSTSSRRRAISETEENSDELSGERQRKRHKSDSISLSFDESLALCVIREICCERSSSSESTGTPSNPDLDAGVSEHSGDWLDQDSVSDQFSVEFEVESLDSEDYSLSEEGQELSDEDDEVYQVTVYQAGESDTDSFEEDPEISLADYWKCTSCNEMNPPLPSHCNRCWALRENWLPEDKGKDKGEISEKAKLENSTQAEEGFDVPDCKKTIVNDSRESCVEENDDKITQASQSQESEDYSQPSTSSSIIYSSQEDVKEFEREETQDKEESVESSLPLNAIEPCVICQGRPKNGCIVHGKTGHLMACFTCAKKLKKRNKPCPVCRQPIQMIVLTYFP
LGR2 inh – blocks bursicon-induced cAMP signaling via Drosophila LGR2 | 380,000 compounds, 0.35% hits | HEK293 LGR2, CRE-luciferase, bursicon-stimulated, 4 h | AID 720647 | inhibition, % at 9.99 µM;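 active = drop in luminescence signal, shown as inhibition above about 50% in the replicate tests, limit read from the data, passing the limit was not always enough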;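 note: agonist challenge used bursicon conditioned medium at about half maximal strength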
Mdm2-MdmX conf – human Mdm2/MdmX binding inhibition, confirmed; shares compounds with Mdm2 MdmX PPI; luminescent assay; inhibition, % at 8 µM; 10,000 compounds, 55% hits; in the data active = inhibition above about 40%
FLuc counter – inhibits full-length luciferase, flagging false Mdm2/MdmX hits; shares compounds with Mdm2 MdmX PPI; SaOS-2 full-length luciferase counterscreen, luminescence; inhibition, % at 8 µM; 6,200 compounds, 77% hits;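 active = mean inhibition at 8 µM reaching about 37%, which flags the compound as non-specific, limit read from the data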;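 note: p53-null SaOS-2 cells with luciferase driven by a doxycycline-inducible promoter; compound on cells about two nights before reading with doxycycline added after day one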
Active calls of the source: *; / = not tested or not shown. Only some compounds are listed: those with a hit (about 3.6% of all), similar ones and a draw of the others.

SMILES	KKLEB tox	Peg3 promoter	CF NFkB inh	HSP90 refold inh	Mdm2 MdmX PPI	LGR2 inh	Mdm2-MdmX conf	others
COc1ccc(-c2nc3ccccc3nc2-c2ccccc2)cc1	-24.8	16.1	14.1	2.2	16.6	15.7	/
CN(c1ccc(OCC(=O)Nc2ccccc2C(=O)O)cc1)S(=O)(=O)c1ccc(Cl)cc1	22.4	5.5	16.5	/	89.8*	22.9	40.5*	FLuc counter=38.8*
COC(=O)c1cc2sccc2n1CC(=O)N1CCCc2ccccc21	9.7	7.2	-1.0	4.5	51.9*	5.8	40.7*	FLuc counter=51.5*
Cc1cc(C(=O)N/N=C/c2cccnc2)n[nH]1	-2.8	-18.7	-11.5	1.5	-7.2	-4.2	/
COc1cc(C2c3[nH]c4ccccc4c3C[C@@H]3C(=O)N(Cc4ccco4)CC(=O)N23)cc(OC)c1OC (stereo partly drawn)	-10.0	26.8	9.6	0.1	5.5	-0.9	/
O=C(Cc1ccccn1)N1CC2(C1)[C@H](c1ccccc1)[C@@H](CO)N2C(=O)c1ccncc1	/	/	/	/	/	10.9	/
CO[C@@H]1CN(C)C(=O)c2ccc(NC(=O)C3CC3)cc2OC[C@H](C)N(Cc2ccccc2)C[C@@H]1C	/	/	/	/	/	-11.4	/
C[C@@H]1CN([C@H](C)CO)C(=O)c2cc(NC(=O)Nc3ccc4c(c3)OCO4)ccc2O[C@H]1CN(C)Cc1ccc(C(F)(F)F)cc1	/	/	/	/	/	7.4	/
CO[C@@H]1CN(C)C(=O)c2cc(NC(=O)C3CC3)ccc2OC[C@@H](C)N(Cc2cccc(F)c2)C[C@H]1C	/	/	/	/	/	9.8	/
COc1ccc(-c2cc(=O)c3c(O)c(OC)c(OC)c(OC)c3o2)cc1	-16.8	-54.5	11.0	/	/	-16.7	/
O=C(CSc1nc2nc(-c3cccs3)cc(C(F)(F)F)c2c(=O)[nH]1)Nc1ccc(F)c(F)c1	-11.5	46.4	26.0	-0.4	73.9*	3.9	46.4*	FLuc counter=80.4*
O=C(OCc1cc2ccccc2[nH]c1=O)C1CCCCC1	-2.8	-3.6	-1.2	-1.6	23.4	/	/
CN1CCN(C(c2ccccc2)c2ccc(Cl)cc2)CC1 (stereo not drawn)	-4.1	1.4	17.9	/	36.1	4.5	/
O=C(CCN1C(=O)/C(=C/c2ccccc2)SC1=S)N[C@@H](CO)Cc1ccccc1	-12.0	80.3*	29.5	1.1	89.0*	14.2	71.5*	FLuc counter=49.8*
Cc1ccc(-n2nnnc2SCC(=O)Nc2ccc3c(c2)COC3=O)cc1C	2.9	27.6	1.0	6.5	51.4*	-4.6	9.1
C[C@@H]1CN([C@H](C)CO)C(=O)Cc2cc(NC(=O)CCN3CCOCC3)ccc2O[C@@H]1CN(C)S(=O)(=O)c1cccs1	/	/	/	/	/	1.9	/
NS(=O)(=O)c1ccc(Nc2nc(-c3ccc4ccccc4c3)cs2)cc1	22.8	-13.6	-30.1	1.0	7.6	-6.3	/
C[C@@]12C(=O)Nc3ccc(Br)cc3C(=O)N1[C@H]1c3cc(Br)ccc3OC[C@@H]1[C@@H]2c1ccccc1	-10.1	1.9	7.3	/	27.1	12.2	/
COCCN(Cc1ccccc1)C(=O)Cc1ccc(OC)c(S(=O)(=O)N2CCOCC2)c1	22.0	-28.8	-22.9	/	12.9	-7.2	/
Cc1ccc(S(=O)(=O)CCC(=O)Nc2nc(-c3cccnc3)cs2)cc1	-1.9	2.6	21.6	-1.3	58.5*	11.2	35.8	FLuc counter=66.3*
O=C(CN1CCOCC1)NCC[C@@H]1CC[C@@H](NC(=O)c2ccc3c(c2)OCO3)[C@H](CO)O1	/	/	/	/	/	-0.1	/
O=C(C[C@H]1CC[C@H]2[C@@H](COC[C@@H](O)CN2C(=O)Nc2ccc(Cl)cc2)O1)NCC1CCCCC1	/	/	/	/	/	-30.9	/
COc1ccc(NC(=O)N[C@@H]2CC[C@@H](CCNS(=O)(=O)c3cccc(Cl)c3)O[C@H]2CO)cc1	/	/	/	/	/	3.5	/
CCCCOc1ccc(NC(=O)c2cc(F)c(F)cc2Cl)cc1	7.2	-48.5	-17.5	-2.2	-12.0	-19.1	/
CCCC(=O)Nc1ccc2c(c1)OC[C@H](C)N(C)C[C@H](C)[C@@H](OC)CN(C)C2=O	/	/	/	/	/	-12.3	/
SMILES	KKLEB tox	Peg3 promoter	CF NFkB inh	HSP90 refold inh	Mdm2 MdmX PPI	LGR2 inh	Mdm2-MdmX conf	others
CC(=O)c1c(C)[nH]c(C(=O)N2CCN(c3cc(Cl)ccc3C)CC2)c1C	-13.4	36.2	18.2	-1.1	72.8*	/	75.2*	FLuc counter=34.0
OC[C@@H]1[C@@H](c2ccccc2)C2(CN(CCC(F)(F)F)C2)N1Cc1cccnc1	/	/	/	/	/	-1.1	/
Cn1cc([N+](=O)[O-])c(C(=O)Nc2nccs2)n1	2.5	-36.9	21.2	5.1	57.2*	2.4	16.6
C[C@H](NC(=O)C[C@@H]1C=C[C@H](NC(=O)c2cccnc2)[C@H](CO)O1)c1ccccc1	/	/	/	/	/	13.9	/
O=C(CCN1C(=O)/C(=C/c2ccccc2)SC1=S)Nc1ccccn1	11.8	19.8	-1.9	-1.0	5.4	-0.3	/
O=C(CN(c1cccc(C(F)(F)F)c1)S(=O)(=O)c1ccc(Cl)c([N+](=O)[O-])c1)NCc1ccccc1	-7.0	11.6	-23.3	0.0	82.0*	7.6	40.4*	FLuc counter=59.2*
C=CC[C@H](CC(=O)N(CCO)Cc1ccccc1)C(=O)N[C@@H](COC(=O)[C@@H](CC=C)Cc1ccc(F)cc1)Cc1c[nH]c2ccccc12	7.3	60.2*	7.4	/	91.4*	10.4	19.5
Cc1cc(NC(=O)CC2CCCC2)n(-c2nc3ccccc3[nH]2)n1	-4.9	36.3	-8.3	6.3	56.6*	/	11.1
CCS(=O)(=O)c1ncc(Cl)c(C(=O)Nc2ccc(S(=O)(=O)N3CCC(C)CC3)cc2)n1	-105.4*	104.8*	98.0*	3.1	100.4*	20.9	100.2*	FLuc counter=51.8*
C[C@H](CO)N1C[C@H](C)[C@H](CN(C)C(=O)c2ccccc2)Oc2ncc(-c3ccc(C#N)cc3)cc2C1=O	/	/	/	/	/	-26.1	/
COc1ccc(CN(C)C[C@@H]2OCCCC[C@H](C)Oc3ccc(NC(=O)NC(C)C)cc3C(=O)N([C@@H](C)CO)C[C@@H]2C)cc1	/	/	/	/	/	9.3	/
Cc1cccc(C)c1Nc1c(-c2ccccn2)nc2ccccn12	-40.0	34.5	19.5	-0.2	76.7*	11.3	58.3*	FLuc counter=41.3*
C/C(=N\Nc1ccc(Cl)c(C(=O)O)c1)c1cccs1	4.6	-45.3	-74.3	-1.6	1.4	-20.7	/
Cc1ccc(/C=C2\SC(=S)N(CCCC(=O)Nc3ccc(O)cc3)C2=O)cc1	0.7	-41.0	0.9	10.3	93.4*	-18.1	89.3*	FLuc counter=47.5*
S=C(NCc1ccccc1)C(=S)NCc1ccccc1	-15.0	-37.3	5.6	/	/	-17.5	/
O=C(/C=C/c1cccc(Cl)c1)c1ccc([N+](=O)[O-])o1	-46.4	99.0*	87.1*	/	100.3*	86.1*	99.8*	FLuc counter=51.4*
CCN(CC)CCCNC(=O)c1sc2ncn(CC(=O)Nc3ccc(C)c(Cl)c3)c(=O)c2c1C	-6.4	36.4	-17.0	-2.9	53.4*	-5.9	20.9

Source: PubChem BioAssay (several laboratories)
